“And” between values parts separate entries of the source, which are not always exact repeats. Equal entries are not always repeated. Results filed as inconclusive are left out. A number with no mark means an inactive call. The source made the active and inactive calls. Calls follow the shape of the dose curve; as a rule, active = well fitted cell-killing curve with a large enough effect in the repeat runs; inconclusive = weak or mixed curves, or effect the other way; inactive = flat fitted curve, though single readings scatter.
Assay: qHTS assay to identify small molecule agonists of the estrogen receptor beta (ER-beta) signaling pathway - cell viability counter screen (AID 1259380); also: nearly all actives have a fitted effect of over 30% in size
Conditions: ER-beta-bla HEK293T viability, CellTiter-Glo luminescence, 16 h; series mostly up to 92.4 µM; activity change, negative = cytotoxicity: at the top concentration
Description: National Center for Advancing Translational Sciences [NCATS]
NIH Chemical Genomics Center [NCGC]
U.S. Environmental Protection Agency [EPA]
National Institutes of Environmental Health Sciences [NIEHS]
National Toxicology Program [NTP]
U.S. Food and Drug Administration [FDA]
Estrogen receptor (ER), a nuclear hormone receptor, plays an important role in development, metabolic homeostasis and reproduction. Two subtypes of ER, ER-alpha and ER-beta, have similar expression patterns with some uniqueness in both types. Endocrine disrupting chemicals (EDCs) and their interactions with steroid hormone receptors like ER causes disruption of normal endocrine function. To identify the compounds that activate ER signaling, an ER beta-UAS-bla GripTite cell line (Life Technologies, Madison, WI, USA) containing a beta-lactamase reporter gene under the control of an UAS response element was used to screen Tox21 10K compound library. The cytotoxicity of the Tox21 compound library against the ER-beta-bla cell line was tested in parallel by measuring the cell viability using CellTiter-Glo assay in the same wells.
Tox21 Assay Protocol Summary:
ER-beta-UAS-bla HEK293T cells were dispensed at 2,000 cells/5 uL of assay medium containing 2% charcoal stripped FBS per well into black wall/clear-bottom 1536-well plates using a Multidrop Combi (ThermoFisher Scientific, Waltham, MA) dispenser. After the assay plates were incubated at a 37C and 5% CO2 for 6 hr, 23 nL of compounds dissolved in DMSO, positive controls or DMSO only was transferred to the assay plate by a Pintool station (Kalypsys, San Diego, CA). The plates were incubated at 37C and 5% CO2 for 16 hr. Then 1 uL of LiveBLAzerTM B/G FRET substrate was added using a BioRAPTR FRD (Flying Reagent Dispenser, Aurora Discovery, San Diego, CA) and then the plates were incubated at room temperature for 2 hours, and fluorescence intensity was measured by an Envision plate reader (PerkinElmer, Shelton, CT). For cell viability readout that measures cytotoxicity, 4 uL/well of CellTiter-Glo reagent was added into the assay plates using a FRD. After 30 min incubation at room temperature, the luminescence intensity in the plates was measured using a ViewLux (PerkinElmer) plate reader.
% is scaled to controls: 0 for no effect and ±100 for the full control effect; potency is read from the fitted curve at half-maximal effect.

Structure (SMILES)	activity change, negative = cytotoxicity	Potency
COC(=O)N(C(=O)N1COC2(C(=O)OC)Cc3cc(Cl)ccc3C2=N1)c1ccc(OC(F)(F)F)cc1 (stereo not given)	-10.9% [at 42.5 µM]	
CN(C)C(=S)S		5.56 µM (active) and 1.21 µM (active) and 12.2 µM (active)
O=[N+]([O-])c1ccc2ccc3cccc4ccc1c2c34		30.6 µM (active)
CC(=O)c1ccc(-c2ccccc2)cc1	-0.207%	
ClC1=C(Cl)C2(Cl)C3C(Cl)C=CC3C1(Cl)C2(Cl)Cl (stereo not given)		61.4 µM (active)
CC(C)OS(C)(=O)=O	-6.97%	
OC(Cc1ccccc1Cl)(Cn1cncn1)C1(Cl)CC1 (stereo not given)	-8%	
COc1ccc(OC)c(C=O)c1	-2.74%	
ClCCN1CCOCC1	-0.533%	
NC(=O)c1ccc(N)nc1		48.6 µM (active)
O=[N+]([O-])c1cc([N+](=O)[O-])c2ccccc2c1	-7.5%	
[Cl][Sb]([Cl])[Cl]	9.91%	
Clc1ccc(C(c2ccccc2Cl)C(Cl)(Cl)Cl)cc1 (stereo not given)		48.9 µM (active)
S=C=Nc1cccc2ccccc12		60.5 µM (active)
O=C(O)C1C2CCC(O2)C1C(=O)O (stereo not given)		inactive
c1ccc2cc3c(cc2c1)-c1cccc2cccc-3c12	2.6%	
CC(C)CCCCCCCOP(=O)(Oc1ccccc1)Oc1ccccc1	0.547%	
O=C1NCN(c2ccccc2)C12CCN(CC1COc3ccccc3O1)CC2 (stereo not given)		11.9 µM (active)
CCC(C)(C)C(=O)OC1=C(c2ccc(Cl)cc2Cl)C(=O)OC12CCCCC2	-5.96%	
Clc1ccc(-c2ccc(Cl)c(Cl)c2Cl)c(Cl)c1Cl		58.2 µM (active)

Structure (SMILES)	activity change, negative = cytotoxicity	Potency
CCCCCCCCCCCCCC[P+](CCCCCC)(CCCCCC)CCCCCC (tested in a mixture with another compound)		24.3 µM (active)
O=C(CCl)Nc1ccccc1	-13.2%	
COP(=O)(CCC(=O)NCO)OC	-0.968%	
C=CC(=O)OCC(COC(=O)C=C)(COC(=O)C=C)COC(=O)C=C		7.7 µM (active)
CC(C)CC(C)N (stereo not given)	3.16%	
CC(=O)/C=C/c1ccc2c(c1)OCO2	1.31%	
CCc1ccccc1C	2.76%	
CC1(C)[C@H](C(=O)O[C@H](C#N)c2cccc(Oc3ccccc3)c2)[C@@H]1/C=C(\Cl)C(F)(F)F		inactive
O=S(=O)(c1ccc(Cl)cc1)c1ccc(Cl)cc1	-3.06%	
CC(C)(COCC1CO1)COCC1CO1 (stereo not given)	-4.38%	
COc1cc(C=O)cc2c1[C@H](COC(N)=O)[C@]1(OC(C)=O)ON2C[C@H]2[C@@H]1N2C(C)=O	-3.47%	
COc1ccc([N+](=O)[O-])cc1O	0.967% [at 42.5 µM]	
ClC(Cl)=C(Cl)Cl	7.9%	
CC[C@H](C)[C@H]1O[C@]2(C=C[C@@H]1C)C[C@@H]1C[C@@H](C/C=C(\C)[C@@H](O[C@H]3C[C@H](OC)[C@@H](O[C@H]4C[C@H](OC)[C@@H](O)[C@H](C)O4)[C@H](C)O3)[C@@H](C)/C=C/C=C3\CO[C@@H]4[C@H](O)C(C)=C[C@@H](C(=O)O1)[C@]34O)O2		18.1 µM (active)
Clc1ccc(-c2ccccc2)cc1	5.05%	
NNC(=O)c1ccccc1	0.81%	
C[As+](C)(C)CC(=O)[O-]	2.97%	
C[C@]12Cc3nonc3C[C@@H]1CC[C@@H]1[C@@H]2CC[C@@]2(C)[C@H]1CC[C@]2(C)O		26.6 µM (active)
Oc1ccc2ccc3cccc4ccc1c2c34		12.2 µM (active)
CCC(C)c1cc(C(C)(C)C)cc(-n2nc3ccccc3n2)c1O (stereo not given)	-14.6% [at 42.5 µM]	

From PubChem BioAssay (Tox21)
